Source: PMC9911399, “Two distinct binding modes provide the RNA-binding protein RbFox with extraordinary sequence specificity”
Residue numbers refer to the chain shown, from its start. Whole data set: some 16,000 sequences, median “ka relative to ugcaugu” near 0.096, cut for the highest 2% near 0.35. The list comes from a sample in which the highest values are over-represented; it also holds similar and randomly drawn sequences.

T1: RBFOX1 RRM RbFoxmut (Fox-RRM*) (Homo sapiens, UniProt Q9NWB1 109-208, R118D;E147R;N151S;E152T)
T1 sequence: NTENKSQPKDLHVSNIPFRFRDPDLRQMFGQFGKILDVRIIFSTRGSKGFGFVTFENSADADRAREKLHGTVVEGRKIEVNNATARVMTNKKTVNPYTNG

B1: CACAGAG (DNA:RNA)
RNA: GGGAGACCGGAAUUCAGAUUGUCCCACAGAGUUAAAUCCCGUCGUAGCCACCA
DNA 1: CAATCTGAATTCCGGTCTCCC
DNA 2: TGGTGGCTACGACGGGATT
B2: ACGGAAU (DNA:RNA)
RNA: B1 RNA with C25A, A26C, C27G, A28G, G29A, G31U
DNA 1: CAATCTGAATTCCGGTCTCCC
DNA 2: TGGTGGCTACGACGGGATT
B3: AUGUUAC (DNA:RNA)
RNA: B1 RNA with C25A, A26U, C27G, A28U, G29U, G31C
DNA 1: CAATCTGAATTCCGGTCTCCC
DNA 2: TGGTGGCTACGACGGGATT
B4: CGGGGCG (DNA:RNA)
RNA: B1 RNA with A26G, C27G, A28G, A30C
DNA 1: CAATCTGAATTCCGGTCTCCC
DNA 2: TGGTGGCTACGACGGGATT
B5: GGAAAUG (DNA:RNA)
RNA: B1 RNA with C25G, A26G, C27A, G29A, A30U
DNA 1: CAATCTGAATTCCGGTCTCCC
DNA 2: TGGTGGCTACGACGGGATT
B6: GUUAAUG (DNA:RNA)
RNA: B1 RNA with C25G, A26U, C27U, G29A, A30U
DNA 1: CAATCTGAATTCCGGTCTCCC
DNA 2: TGGTGGCTACGACGGGATT
B7: GAGAGUA (DNA:RNA)
RNA: B1 RNA with C25G, C27G, A30U, G31A
DNA 1: CAATCTGAATTCCGGTCTCCC
DNA 2: TGGTGGCTACGACGGGATT
B8: AGAUUGU (DNA:RNA)
RNA: GGGAGACCGGAAUUCAGAUUGUCCAGAUUGUUUAAAUCCCGUCGUAGCCACCA
DNA 1: CAATCTGAATTCCGGTCTCCC
DNA 2: TGGTGGCTACGACGGGATT
B9: AAGAAUG (DNA:RNA)
RNA: B1 RNA with C25A, C27G, G29A, A30U
DNA 1: CAATCTGAATTCCGGTCTCCC
DNA 2: TGGTGGCTACGACGGGATT
B10: AAGAUUG (DNA:RNA)
RNA: B1 RNA with C25A, C27G, G29U, A30U
DNA 1: CAATCTGAATTCCGGTCTCCC
DNA 2: TGGTGGCTACGACGGGATT
B11: AGAAAUG (DNA:RNA)
RNA: B8 RNA with U28A, U29A, G30U, U31G
DNA 1: CAATCTGAATTCCGGTCTCCC
DNA 2: TGGTGGCTACGACGGGATT
B12: GAGUAUC (DNA:RNA)
RNA: B8 RNA with A25G, G26A, A27G, U29A, G30U, U31C
DNA 1: CAATCTGAATTCCGGTCTCCC
DNA 2: TGGTGGCTACGACGGGATT
B13: GAGUAUG (DNA:RNA)
RNA: B1 RNA with C25G, C27G, A28U, G29A, A30U
DNA 1: CAATCTGAATTCCGGTCTCCC
DNA 2: TGGTGGCTACGACGGGATT
B14: AGAAUGU (DNA:RNA)
RNA: B8 RNA with U28A
DNA 1: CAATCTGAATTCCGGTCTCCC
DNA 2: TGGTGGCTACGACGGGATT
B15: AAGAGAA (DNA:RNA)
RNA: B1 RNA with C25A, C27G, G31A
DNA 1: CAATCTGAATTCCGGTCTCCC
DNA 2: TGGTGGCTACGACGGGATT
B16: GGGAAUG (DNA:RNA)
RNA: B1 RNA with C25G, A26G, C27G, G29A, A30U
DNA 1: CAATCTGAATTCCGGTCTCCC
DNA 2: TGGTGGCTACGACGGGATT
B17: UCAUCAU (DNA:RNA)
RNA: B8 RNA with A25U, G26C, U29C, G30A
DNA 1: CAATCTGAATTCCGGTCTCCC
DNA 2: TGGTGGCTACGACGGGATT
B18: UGCGCUU (DNA:RNA)
RNA: B8 RNA with A25U, A27C, U28G, U29C, G30U
DNA 1: CAATCTGAATTCCGGTCTCCC
DNA 2: TGGTGGCTACGACGGGATT
B19: AUGACGC (DNA:RNA)
RNA: B8 RNA with G26U, A27G, U28A, U29C, U31C
DNA 1: CAATCTGAATTCCGGTCTCCC
DNA 2: TGGTGGCTACGACGGGATT
B20: CACUACU (DNA:RNA)
RNA: B1 RNA with A28U, G29A, A30C, G31U
DNA 1: CAATCTGAATTCCGGTCTCCC
DNA 2: TGGTGGCTACGACGGGATT

Molecular target: T1, RBFOX1 RRM RbFoxmut (Fox-RRM*)
Experiment: EMSA; HiTS-Eq, 1 nM pool, 10 min; buffer printed only for the single-RNA assays: 10 mM Tris pH 7.5, 150 mM NaCl, 3.4 mM EDTA, 0.001% NP-40, 30 C
Conditions: tags: His6 N-terminal (pET28a); label: 5' 32P
Outline: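 A pool of RNA with 7 randomized nucleotides, 5′-radiolabelled and with DNA-annealed flanks, was equilibrated at 1 nM for 10 min in 50 µL with purified RbFox RRM, wild type or mutant, across increasing protein concentrations. Free RNA was separated by 8% native PAGE, excised, reverse-transcribed, barcoded by PCR and sequenced. Relative association constants were obtained from read-count changes of each RNA species versus the control reaction and normalised to the cognate motif.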

Binder	binding signal
B1	0.124 KA relative to UGCAUGU
B2	0.115 KA relative to UGCAUGU
B3	0.161 KA relative to UGCAUGU
B4	0.16 KA relative to UGCAUGU
B5	0.177 KA relative to UGCAUGU
B6	0.138 KA relative to UGCAUGU
B7	0.143 KA relative to UGCAUGU
B8	0.222 KA relative to UGCAUGU
B9	1.07 KA relative to UGCAUGU
B10	0.223 KA relative to UGCAUGU
B11	0.121 KA relative to UGCAUGU
B12	0.237 KA relative to UGCAUGU
B13	0.795 KA relative to UGCAUGU
B14	0.798 KA relative to UGCAUGU
B15	0.115 KA relative to UGCAUGU
B16	1.15 KA relative to UGCAUGU
B17	0.0991 KA relative to UGCAUGU
B18	0.095 KA relative to UGCAUGU
B19	0.0829 KA relative to UGCAUGU
B20	0.0793 KA relative to UGCAUGU
